Data: the supplement of paper PMC11417369
± gives the standard deviation of the averaged measurements. Whole data set: some 25,000 sequences, median “ln(normalized median fluorescence intensity)” near 10, cut for the highest 2% near 12. The full list was thinned out, with the highest values kept by preference.

test system: PfAP2-G AP2 domain (GST-tagged); test: gcPBM binding intensity (ln(normalized median fluorescence intensity)); higher = stronger DNA binding
Procedure, shortened: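 Binding intensity is the highest Masliner-normalised natural-log median intensity over replicate spots in either probe orientation. To obtain it, GST-tagged P. falciparum DNA-binding domains made in E. coli were incubated for 1 h on an Agilent 4 × 180k array of primer-extended double-stranded 36-bp intergenic genomic probes plus negative controls. Detection used Alexa488 anti-GST antibody with scanning at 488 nm.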

Sequence	gcPBM binding intensity (ln)
ATACATATATACATACGTACTTATATACATATGTGC [XGTACX_site5268]	10.9 ± 0.42
AATTTTATTTAATTTTTTTGGGAAATGATAAAATTT [CACACA_negctrl_site934]	9.88 ± 0.2
AACATATTAATGTACACACACCCACGCACAAACAAA [CACACA_site7320]	11.5 ± 0.91
TTATTTATTTATATAGTGCAATAAACACATAAATAG	10.1 ± 0.26
AATAAAAATAATGAATGTACATATATATATACAATA [XGTACX_site3342]	10.9 ± 0.4
ACTTTCAAGGATGTACGTACATATGTATTTTATAAC [XGTACX_site6714]	11.7 ± 0.91
ATATATTAATAATTTTGTACGCATTTCCTTTTTATT [XGTACX_site1638]	11.5 ± 1
AACACTACATAAAACTGTACAATAGTATTTTATTAT [XGTACX_site996]	10.9 ± 0.49
AAAAAAAAAAGAAAAAGTACATACATACATATATAT [XGTACX_site6405]	11.3 ± 0.83
ATATTATAAATATAATGTACGTTTTAATTTCATGTT [XGTACX_site3557]	11.2 ± 0.79
TTATTTATATTTTTTTGTACACATATTGTATACATA [XGTACX_site1178]	11.5 ± 0.86
AAAAAAAAAAAACATACACACATACATACATATATA [CACACA_site8222]	9.86 ± 0.099
GTATAAAAAAATAAAAGTACAAAAAAAAAAGACTGA [XGTACX_site186]	11.4 ± 0.77
CTTATACTTCTACATCGTACAAAAGATGGTATAATT [XGTACX_site2698]	10.8 ± 0.43
ATTTTATCTTTAAACTGTACGTATTAATATGTAGAA [XGTACX_site3077]	11.7 ± 1.1
AACTTTATACTTTTTTGTACTTAACCCTTACATTTT [XGTACX_site5798]	11.1 ± 0.38
ATGTATATTTTTAAAAGTACAGAATTTTCATATGAA [XGTACX_site5754]	11.3 ± 0.93
CAAAAATTACCCTTGTGTACACATATATTATATGTA [XGTACX_site1124]	11.6 ± 0.91
GAAACGTTTTTGAGTAGTACACACACAATAAGGATG [XGTACX_site6809]	11.7 ± 1.1
TTTTAATGATATATGAGTACACATTGTTTTTTATAA [XGTACX_site1072]	11.6 ± 1

Sequence	gcPBM binding intensity (ln)
TTATTAAAAATGGTATGTACGCACATAATATATATA [XGTACX_site3230]	11.5 ± 0.71
AACACCAATTCATATGCACACACATCTGCATATTAT [CACACA_site8523]	10.12 ± 0.078
ATATGTATATATAAAAGTACGCGTAAAAAAAAAAAA [XGTACX_site5377]	11.7 ± 1.3
AACTTTTAGAAGAACACACACATATAGATTATGACC [CACACA_site6256]	10.2 ± 0.014
AAAAATTTAAGTGGGGGTACATTTTTTTAACACCTT [XGTACX_site1093]	11.6 ± 0.66
TAAAAAAAAAAAAAAGTACACACTTATAAAATATTA [CACACA_site872]	11.6 ± 1
ATAAAACAAATGAGTACACACACATAAAAATTGAAA [CACACA_site7949]	11.6 ± 1.2
TTCAAAGGGAAATTAACACACACATATATATATATA [CACACA_site8777]	10.2 ± 0.67
TATTATGTATGTATATGTACGTATCTTATTTTATTT [XGTACX_site5008]	11.3 ± 0.76
AATAACAATTATAAAAGTACAGATTTTTATTTCTAA [XGTACX_site5746]	11.1 ± 0.79
TATGTATAAAAATAATGTACAAAATATATTATATGT [XGTACX_site2794]	10.9 ± 0.4
TATATATATATGTGCACACATAATAAAAAAAAAAAT [CACACA_site3831]	10.6 ± 0.69
ATGGATAATAATAAGTGTACACATATATTTAGAAGA [XGTACX_site244]	11.8 ± 0.86
AATAATTTTTAAATATAAACATTTTTTTTTTTTTTT [GTGCAC_negctrl_site532]	9.72 ± 0.057
ATGAATTAACCTAATCGTACAATAAATATTATTATA [XGTACX_site596]	11 ± 0.81
TAATTTAAAAATATAAATGTTTCACTTATATATTTT [TGCATGCA_negctrl_site399]	9.41 ± 0.27
ATATTTATATTTATGTGTACATATGAAATAATTATT [XGTACX_site7765]	11.5 ± 0.72
ATTTGTGTATATTAGAGTACATAAAATTAGAGGAAC [XGTACX_site1654]	11.6 ± 0.92
TTTTATGGAAAGTGTTGTACATATTTTTGTATATGT [XGTACX_site7356]	11.4 ± 0.76
TTTCGTAAACAAATTTGTACGTACAAATTTATAAAT [XGTACX_site8175]	11.7 ± 1.1

Sequence	gcPBM binding intensity (ln)
GAAAAAAAAAAAAGGGGTACATTTATTTTATCAATA [XGTACX_site8331]	11.5 ± 1
ATAAATATAACATATTGTACCCTTAAAAAGGAACAA [XGTACX_site352]	11.7 ± 0.96
TATGATTTTTATATATGTACGTATGGTGTTTTACAA [XGTACX_site6100]	11.3 ± 0.53
TTTTTTTTTTTTTGGGGTACATTTTAATTAATATTA [XGTACX_site4866]	11.4 ± 0.86
TAAAGGTAGATATATTGTACATACACACCTATATAA [XGTACX_site6865]	10.9 ± 0.45
ATATTTAAAGAATAAGTGCAAAATGTAATTAATTTT [GTGCAC_site9901]	10.065 ± 0.007
ATTGTTTATATTGATTGTACTCATTTTTTTTTTATT [XGTACX_site1946]	11.5 ± 0.99
TATTACCCATATTATACACACATATATTATATATAT [CACACA_site1567]	10.3 ± 0.2
ATATAAATAAAAAAAAGTACATAATATATAAAAATA [XGTACX_site3065]	11.5 ± 1
TTATAATTTTTCTATTGTACATTTAATAATATATAT [XGTACX_site7326]	10.9 ± 0.47
GAAATATTTGTAAAAACATGCATGGTACTTTTAAAA [TGCATGCA_site6]	11 ± 0.7
TTTCGATTATGTTTTTGTACGCAATATATTAATTCT [XGTACX_site3634]	11.5 ± 1
CTTTTGCCCAAAAAGGTACACACCACAAAGTACATA [CACACA_site8169]	11.9 ± 1.2
TATTATATATAATATTGTACATTAAAATATTAAAGA [XGTACX_site3698]	10.9 ± 0.67
AAAAAAAAAATTAAAAGTACAGAAAATAAATAAATA [XGTACX_site7470]	11.4 ± 0.82
TTGTGAAATAAAATTTGTACACACATATATATATAT [XGTACX_site1078]	11.2 ± 0.86
CTATACATATTATATAGTACTTTATTATTATGACTA [XGTACX_site1382]	10.8 ± 0.45
ATATATAAAATATATTGTACATTAACATATATATTT [XGTACX_site2055]	10.7 ± 0.43
TATATTGCAAAAAGTACACACATAAATAAATACATA [CACACA_site6589]	11.6 ± 1.1
